Screening data (PubChem)
FMDV inh – High Throughput Screening for Foot and Mouth Disease Virus Antivirals; FMDV antiviral cell-based qHTS; Potency, µM (top dose mostly 57.9 µM), without a hit: at the highest dose activity change, negative = inhibition, actives largely listed as inhibitors; 1.2% of 410,000 active; calls by dose curve; tested in HEK293T cells; also: read-out not given here; potency is read from the fitted curve at half-maximal effect; nearly all actives have a fitted effect of over 45% in size
HCMV inh – qHTS Assay for inhibitors of the human cytomegalovirus (HCMV) | activity change, negative = inhibition, % at 57.5 µM | 4.5% of 410,000 active | AID 1259415, 2018 | HFF cells, HCMV-luciferase reporter, 72 h; active compounds read low; in the data active = activity change below about -60%; inconclusive = no clear call, values can overlap the other calls; inactive = above about -39%
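Steps: HFFs plated, 16 h 37C; compounds added; HCMV-luciferase added to MOI 1 PFU/cell; 72 h 37C; OneGlo reagent, 5 min room temperature; luminescence read, normalized to controls.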
VACV mCherry inh – qHTS for Stage-Specific Inhibitors of Vaccinia Orthopoxvirus: mCherry Reporter Primary qHTS; Vaccinia virus mCherry reporter infection, fluorescence; Potency, µM (series often up to 36.5 µM), without a hit: top-dose activity change, negative = inhibition, most hits filed as inhibitors; 0.63% of 310,000 active; AID 720579, 2013; calls by dose curve; tested in A549 cells; also: potency is read from the fitted curve at half-maximal effect; nearly all actives have a fitted effect of over 35% in size
MARV entry inh – qHTS for inhibitors of binding or entry into cells for Marburg Virus; 1.8% of 300,000 active; Marburg virus pseudotyped entry inhibition, cell reporter; Potency, µM (series often up to 37.8 µM), without a hit: at the top dose activity change, negative = inhibition, usual class: inhibitors; calls by dose curve; tested in HEK293 cells; also: potency is read from the fitted curve at half-maximal effect
LASV entry inh – qHTS for Inhibitors of binding or entry into cells for Lassa Virus; Lassa virus pseudotype entry inhibition, cell reporter; Potency, µM (series often up to 37.9 µM), for the others: at the highest dose activity change, negative = inhibition, actives largely listed as inhibitors; 1.2% of 300,000 active; calls by dose curve; tested in HEK293 cells; also: potency is read from the fitted curve at half-maximal effect; nearly all actives have a fitted effect of over 50% in size
VACV Venus inh – qHTS for Stage-Specific Inhibitors of Vaccinia Orthopoxvirus: Venus Reporter Primary qHTS | Vaccinia virus Venus reporter expression, fluorescence | 0.46% of 330,000 active | AID 720580, 2013 | Potency, µM (series often up to 36.5 µM), inactives show top-dose activity change, negative = inhibition, usual class: inhibitors; calls by dose curve; tested in A549 cells; also: potency is read from the fitted curve at half-maximal effect; nearly all actives have a fitted effect of over 30% in size
* = called active by the depositor; i = inactive; u = inconclusive; x = no result given; ! = not confirmed by another sample; [ ] = another dose, or the depositor's remark. Only some compounds are listed: those with a hit (about 6.5% of all), similar ones and a draw of the others. % is scaled to controls: 0 for no effect and ±100 for the full control effect.

SMILES	FMDV inh	HCMV inh	VACV mCherry inh	MARV entry inh	LASV entry inh	VACV Venus inh
CCCCNC(=O)c1ccc2c(c1)N=C(CC)c1ccccc1S2	-9%	-35	-3%	u	u	-28%
Cc1cc(/C=C2/NC(=O)NC2=O)c(C)n1-c1sc2c(c1C#N)CCCC2	-17%	-73*	u	u	4.5µM*	-20%
COc1ccc(OC)c(NC(=O)CSc2cn(CC(=O)N3CCCCCC3)c3ccccc23)c1	u	u	-16%	x	u	-17%
O=C(NNS(=O)(=O)c1ccc2ccccc2c1)C1CCN(Cc2ccccc2)CC1	-17%	-107*	-14%	u	10%	-14%
O=C(CCCn1c(=O)[nH]c2ccsc2c1=O)N1CCN(c2cccc(C(F)(F)F)c2)CC1	u	-105*	-27%	-1%[46.1 µM]	-21%[46.1 µM]	-20%
c1ccc(CN(CC2=NCCN2)c2ccccc2)cc1	-24%	u	-11%	u	u	-10%
O=C(O)[C@H]1CC(=O)N(Cc2cccs2)C1	x	x	x	9%	x	x
O=Cc1cc([N+](=O)[O-])ccc1N1CCN(Cc2ccc3c(c2)OCO3)CC1	-26%	-102*	-6%	3%[46.1 µM]	7%[46.1 µM]	-13%
CN(C)S(=O)(=O)Oc1ccsc1C(=O)Nc1cccc(Cl)c1Cl	-30%	-68*	i	-22%	u	-15%
Cc1ccc(NC(=O)c2cc(C(=O)c3cc(Cl)ccc3O)cn(-c3ccc(C)cc3)c2=O)cc1	0%	-70*	-1%	u	u	u
c1ccc(-c2nc(-c3ccncc3)no2)cc1	38%	7	-14%	6%	0%	-5%
COc1ccc(Cn2c(=O)n(Cc3ccco3)c(=N)c3c4c(sc32)COC(C)(C)C4)cc1	-23%	-24	x	-20%	u	u
CC(=O)Nc1ccc(/C(C)=N/Nc2nc(N3CCOCC3)nc(N3CCOCC3)n2)cc1	-15%	-22	-4%	u	11%	-3%
CCOc1ccc(C(=O)N(Cc2ccc(C(C)C)cc2)Cc2ccco2)cc1	-15%	55	-6%	2%[46.1 µM]	u	-10%
Cc1cc(C)cc(NC(=O)c2ccc3c(O)c(S(=O)(=O)c4ccccc4)c(=O)[nH]c3c2)c1	-16%	11	-10%	x	-16%[46.1 µM]	-14%
CCCC(=O)Nc1ccc(C=C(C(C)=O)C(C)=O)cc1	22µM*	44	-21%	-11%	18%	-20%
Cc1ccc(/C=C2\SC(=S)N(CCC(=O)NNC(=O)c3ccccc3O)C2=O)cc1	-2%	u	i	-16%[46.1 µM]	3%[46.1 µM]	14%
CC1C(=O)N(Cc2cn(CCC3OCCCO3)nn2)CCS(=O)(=O)N1Cc1ccc(-c2ccc(Cl)c(Cl)c2)cc1 (configuration not stated)	u	-92*	-29%	x	x	u
COc1ccc(NC(=O)CSc2nc3ccccc3n2CC(=O)NCc2ccc(F)cc2)cc1	-12%	-37	-14%	x	-7%[46.1 µM]	-18%
CC(=O)c1ccc(Cc2ccc(C(C)=O)cc2)cc1	-9%	-88*	-3%	30%[46.1 µM]	-17%	3%
Cc1ccc(-n2nnnc2Sc2nc([N+](=O)[O-])nn2C)c(C)c1	-16%	-70*	x	u	-5%	u
Cc1c(C)c2c(c(C)c1O)CCC(C)(CN1CCN(c3cc(N4CCCC4)nc(N4CCCC4)n3)CC1)O2 (configuration not stated)	x	x	x	10µM*	x	x
CCOCCCNC(=O)c1cc2c(=O)[nH]c3ccccc3c2s1	34%	-9	-9%	2%[46.1 µM]	0%[46.1 µM]	-3%
CCN(CC)c1ccc(NC(=O)c2cnc3ccccn3c2=O)c(C)c1	-4%	-73*	-16%	-26%	-14%[14.3 µM]	-17%
O=C(NCc1ccncc1)c1csc(N2CCN(Cc3cccc(C(F)(F)F)c3)C2=O)n1	x	-13	x	x	x	x
SMILES	FMDV inh	HCMV inh	VACV mCherry inh	MARV entry inh	LASV entry inh	VACV Venus inh
C/C=C/COC(=O)c1[nH]c2c(c1C)C(=O)CC(c1ccco1)C2 (configuration not stated)	-5%	-65*	u	u	u	u
CCOC(=O)N1CCN(C(=O)c2cc(COc3ccc4ncccc4c3)on2)CC1	u	-74*	-21%	u	-13%[46.1 µM]	-22%
CC1(C)CCC(=O)N2CC[C@H]3C[C@H](OC(=O)Nc4ccc(Br)cc4)C[C@@H]1[C@H]32	13%	-101*	-8%	x	x	u
COc1cccc(CNc2ccc3[nH]c(=O)[nH]c3c2)c1OCc1ccc(F)cc1	u	85	u	u	-10%[46.1 µM]	-18%
O=C1Cc2ccccc2C1=C1C=c2ccccc2=C1	x	x	-14%	x	x	14%
Cc1ccc(Cl)cc1NC(=O)Cn1c(SCC(=O)NCc2ccccc2)nc2ccccc21	-19%	1	-14%	x	u	-1%
O=C1CC(C(=O)O)S/C(=N\NC(=O)c2ccccc2)N1 (configuration not stated)	4%	-82*	x	1%	-3%	x
CCN(CC)S(=O)(=O)c1ccc2c(c1)N(CC(=O)N1CCN(c3cccc(Cl)c3)CC1)C(=O)CO2	-30%	-22	-11%	x	-5%[46.1 µM]	-11%
CN(C)CC(O)CN1C(=O)N(CN2C(=O)N(CC(O)CN(C)C)C(=O)C2(C)C)C(C)(C)C1=O (configuration not stated)	7%	-62*	6%	-25%[46.1 µM]	-2%	-2%
COC(=O)C1=C(c2ccc(-c3ccccc3)c(F)c2)C[C@@H]2CC[C@H]1N2C(=O)N1CCCCC1	u	-75*	u	x	x	u
COCCN(Cc1cc2cc3c(cc2nc1Cl)OCO3)C(=O)c1ccc(C)cc1	u	-69*	x	x	x	x
Cc1cccc(N/C(N)=N/c2nc(C(F)(F)F)cc(=O)[nH]2)c1C	-18%	-104*	-15%	5%	-7%	-9%
CC(=O)Oc1ccc(C23c4ccccc4C2(OC(C)=O)c2cc(OC(C)=O)ccc23)cc1 (configuration not stated)	u	-70*	-17%	u	u	24%
c1ccc(CCc2cccnc2)cc1	5%	-4	-11%	9%	-1%	-8%
COc1ccc(OCC(=O)Nc2ncc3c(n2)CC(C)(C)CC3=O)cc1	-14%	13	x	3%	2%	x
O=C1c2ccccc2NC(c2cn[nH]c2-c2ccccc2)N1O (configuration not stated)	-27%	-19	-24%	-29%	2%	-20%
Nc1nc2ccccc2n1CCOc1ccc(Cl)cc1	-4%	-21	-26%	u	1%	-24%
NC(Cc1cc(I)c(Oc2cc(I)c(O)c(I)c2)c(I)c1)C(=O)O (configuration not stated)	-12%	x	-17%	x	x	-10%
Cc1cccc(-n2c3nc(=O)[nH]c(=O)c-3cc3cc([N+](=O)[O-])ccc32)c1	35µM*	-66*	u	u	u	u
